High-throughput results from PubChem BioAssay.
In the library only some 9.8% were active in any assay of this set; here they are far more common.
HTT cytoprotect: Huntington cell model cytoprotection by ATP luminescence; 0.14% of 230,000 active; PC12 HTT-Q103 induced, cytoprotection, ATP luminescence, 40 h; Potency, µM (highest dose often 56.4 µM), actives largely listed as activators; note: nearly all actives have a fitted effect of over 45% in size
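Stable PC12 Q103-GFP cells in serum-supplemented, phenol red-free DMEM; induction by tebufenozide at 100 nM final; compound dose series; cell viability quantified luminescently from ATP.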
CBFb RUNX1 block: blocks binding between human CBF-beta and RUNX1 | 230,000 tested, under 10 active | Q01196+Q13951 | Potency, µM (doses to about 59.8 µM), hits mostly inhibitors | AlphaScreen CBFb-His/RUNX1-biotin binding, biochemical
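Proteins preincubated together for 20 min at RT before compound addition; 15 min later, nickel and streptavidin beads were added and left 90 min prior to AlphaScreen measurement.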
HPGD block: inhibitors of human 15-hydroxyprostaglandin dehydrogenase (HPGD). purified HPGD, NADH fluorescence kinetic, PGE2 substrate. Potency, µM, usual class: inhibitors. 4.3% of 150,000 active. AID 894; active = well fitted inhibition curve with a large enough effect, not every such curve was filed as active; inconclusive = small, poorly fitted or top-dose-only effect, or another doubt; inactive = no such curve, though single readings can be large or run the other way
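NADH formation kinetics: reaction with 30 uM PGE2 and 1 mM NAD+ (final), 20 nM enzyme, Tris-HCl pH 8 with Tween 20, after 15 min compound preincubation at room temperature. Fluorescence change, last versus first of five reads.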
ALDH1A1 inh: blocks purified human ALDH1A1 activity; Purified ALDH1A1, NADH fluorescence, propionaldehyde substrate; 7.3% of 220,000 active; Potency, µM (top dose mostly 75.3 µM), most hits filed as inhibitors; AID 1030; active = well fitted inhibition curve with a large enough effect, not every such curve was filed as active; inconclusive = small, poorly fitted or top-dose-only effect, or another doubt; inactive = no such curve, though single readings can be large or run the other way
Target sequence (P00352 whole entry, looked up): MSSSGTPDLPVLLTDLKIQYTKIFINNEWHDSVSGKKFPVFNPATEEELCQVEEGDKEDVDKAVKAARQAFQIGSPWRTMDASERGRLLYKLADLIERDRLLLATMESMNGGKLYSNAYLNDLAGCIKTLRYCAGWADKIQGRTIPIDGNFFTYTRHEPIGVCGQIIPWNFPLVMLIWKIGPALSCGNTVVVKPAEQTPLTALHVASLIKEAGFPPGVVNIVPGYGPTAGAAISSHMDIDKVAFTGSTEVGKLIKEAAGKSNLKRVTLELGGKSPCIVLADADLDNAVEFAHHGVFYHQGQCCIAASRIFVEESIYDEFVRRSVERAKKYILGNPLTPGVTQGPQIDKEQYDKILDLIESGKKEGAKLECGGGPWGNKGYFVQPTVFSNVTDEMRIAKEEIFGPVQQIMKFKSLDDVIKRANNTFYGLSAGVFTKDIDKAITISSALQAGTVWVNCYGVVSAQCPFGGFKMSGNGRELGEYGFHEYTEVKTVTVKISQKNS
HttQ103 aggreg: reduces HttQ103-GFP aggregates in PC12 cells. Potency, µM (titrated, usually from 46.1 µM), most hits filed as inhibitors. AID 1688. 1.1% of 220,000 active. PC12 HttQ103-GFP aggregates, Acumen cytometry, 40 h; note: nearly all actives have a fitted effect of over 60% in size
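Ecdysone-promoter PC12 model expressing HTT exon 1 Q103 fused to GFP, induced by tebufenozide at 100 nM final. Compounds titrated; aggregates sized 1–25 µm scored on a 488 nm laser cytometer.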
KDM4E inh: inhibitors of human JMJD2E histone demethylase; B2RXH2; JMJD2E catalytic domain, FDH-coupled NADH fluorescence (FDH is formaldehyde dehydrogenase); Potency, µM (series often up to 57.1 µM), most hits filed as inhibitors; 1.6% of 230,000 active; AID 2147; active = well fitted inhibition curve with a large enough effect, not every such curve was filed as active; inconclusive = small, poorly fitted or top-dose-only effect, or another doubt; inactive = no such curve, though single readings can be large or run the other way; note: nearly all actives have a fitted effect of over 50% in size
Numbers stand for hits; ! = not active in a repeat; [ ] = dose if it differs, or a comment. Unless noted, calls come from the whole dose curve; as a rule, active = well fitted curve in the direction sought with a large enough effect; inconclusive = small, poorly fitted or top-dose-only effect, or another doubt; inactive = no such curve, though single readings can be large; an effect the other way counts as inactive or inconclusive.

Cc1ccc2cccc(NC(=S)NC(=O)c3ccccc3)c2n1 was read as HTT cytoprotect inactive, CBFb RUNX1 block inactive, HPGD block inactive, ALDH1A1 inh inconclusive, HttQ103 aggreg inactive and KDM4E inh inactive.
Screening COc1ccc(N=Cc2ccc(-c3ccccc3)o2)cc1 returned HTT cytoprotect inactive[10 µM], CBFb RUNX1 block inactive, ALDH1A1 inh 3.2µM, HttQ103 aggreg inactive[9.22 µM] and KDM4E inh inactive.
`NNC(=S)Nc1ccc(C(F)(F)F)cc1Cl` gave HTT cytoprotect inactive[10 µM], CBFb RUNX1 block inactive, ALDH1A1 inh inconclusive, HttQ103 aggreg inactive[9.22 µM] and KDM4E inh inactive.
`CN(C)CCNC(=O)Nc1ccc([N+](=O)[O-])cc1` gave HTT cytoprotect inactive, CBFb RUNX1 block inactive, ALDH1A1 inh inactive, HttQ103 aggreg inconclusive and KDM4E inh inactive.
COc1cc(/C=N/NC(=O)c2cccc(NC(=O)c3ccccc3Cl)c2)ccc1O was read as HTT cytoprotect inactive[1.9 µM], CBFb RUNX1 block inactive, ALDH1A1 inh 12.6µM, HttQ103 aggreg inactive and KDM4E inh inactive.
For O=C(NN1C(=O)C2C3C=CC(O3)C2C1=O)c1cccc(O)c1 (stereo not drawn) the results were HTT cytoprotect inactive[10 µM], CBFb RUNX1 block inactive, HPGD block inactive, ALDH1A1 inh 20µM, HttQ103 aggreg inactive and KDM4E inh inactive.
For Cn1cccc1Cc1nnc(SCC(=O)Nc2ccc3c(c2)OCCO3)n1-c1ccc(F)cc1 the results were HTT cytoprotect inactive[10 µM], CBFb RUNX1 block inconclusive, HPGD block inactive, ALDH1A1 inh 20µM, HttQ103 aggreg inactive and KDM4E inh inactive.
Clc1ccc(-n2nnnc2-c2ccno2)cc1 was read as HTT cytoprotect inactive[10 µM], CBFb RUNX1 block inactive, ALDH1A1 inh inactive, HttQ103 aggreg inactive[9.22 µM] and KDM4E inh inactive.
For Cc1ccc(CNC(=O)/C=C/c2ccc(Br)o2)cc1 the results were HTT cytoprotect inactive[10 µM], CBFb RUNX1 block inactive, HPGD block inactive, ALDH1A1 inh 3.55µM, HttQ103 aggreg inactive and KDM4E inh inconclusive.
For O=C1CN(C(=O)CNCc2ccc(Cl)cc2)c2ccccc2N1 the results were HTT cytoprotect inactive[10 µM], CBFb RUNX1 block inactive, ALDH1A1 inh 12.6µM, HttQ103 aggreg inactive[9.22 µM] and KDM4E inh inconclusive.
Cc1cccc(NC(=O)c2oc(=O)c3ccccc3c2-c2ccccc2)c1C was read as HTT cytoprotect inactive[10 µM], CBFb RUNX1 block inactive, HPGD block inconclusive, ALDH1A1 inh inactive, HttQ103 aggreg inactive and KDM4E inh inactive.
For O=C(CS(=O)(=O)c1ccccc1)Nc1nc2ccccc2s1 the results were HTT cytoprotect inactive[10 µM], CBFb RUNX1 block inactive, ALDH1A1 inh inconclusive, HttQ103 aggreg inactive and KDM4E inh inactive.
COC(=O)CCC(=O)OC1(C)C(=O)C=C2C=C(C3CC3)N(Cc3ccccc3)C=C2C1=O (stereo not drawn) was read as HTT cytoprotect inactive[10 µM], CBFb RUNX1 block inconclusive, HPGD block inactive, ALDH1A1 inh inactive[13.5 µM], HttQ103 aggreg inactive[9.22 µM] and KDM4E inh 14µM!.
COc1ccc(-c2nc3c(c4c2C[C@H](c2ccccc2)OC4)CN(S(=O)(=O)c2ccc4c(c2)OCCN4C)CC3)c(C)c1 was read as HTT cytoprotect inactive[10 µM], CBFb RUNX1 block inactive[13.1 µM], HPGD block inactive, ALDH1A1 inh inconclusive and KDM4E inh inactive[11.4 µM].
Cc1ccc(S(=O)(=O)N(C(=O)c2ccncc2)c2ccc(OC(=O)c3ccncc3)c3ccccc23)cc1 was read as HTT cytoprotect inactive[10 µM], CBFb RUNX1 block inactive, HPGD block 20µM, ALDH1A1 inh 4µM, HttQ103 aggreg inconclusive and KDM4E inh 16µM.
`CC(=O)NC(=S)Nc1ccc(NC(=S)NC(=O)/C=C/c2ccco2)cc1` gave HTT cytoprotect inactive[10 µM], CBFb RUNX1 block inconclusive, HttQ103 aggreg inactive[9.22 µM] and KDM4E inh inactive.
Screening Cc1ccc2[nH]c(=O)c(CN(CCCO)S(=O)(=O)c3c(C)ccc4nsnc34)cc2c1 returned HTT cytoprotect inactive[10 µM], CBFb RUNX1 block inactive, HPGD block inactive, ALDH1A1 inh 13µM, HttQ103 aggreg inactive and KDM4E inh inactive.
For C[C@@H]1O[C@H]2C3=C(C(=O)[C@H]4O[C@@H]4[C@H]3O)[C@@H]1[C@@H]1[C@@H](C)OC=C3[C@H](O)[C@H]4O[C@@H]4/C(=N\OCc4ccccc4)[C@]312 the results were HTT cytoprotect inactive[10 µM], CBFb RUNX1 block inactive[13.1 µM] and ALDH1A1 inh inactive[13.5 µM].
Screening CN(C)c1ccc(-c2nc3ccccc3c(=O)[nH]2)cc1 returned HTT cytoprotect inactive[10 µM], CBFb RUNX1 block inactive, HttQ103 aggreg inactive[9.22 µM] and KDM4E inh inconclusive.
O=C(N/N=C/c1cc2c(cc1Cl)OCO2)c1ccc2c(c1)OCCO2 was read as HTT cytoprotect inactive[10 µM], CBFb RUNX1 block inactive, HttQ103 aggreg inactive[9.22 µM] and KDM4E inh inconclusive.
